From PubChem BioAssay AID624351 (Southern Research Specialized Biocontainment Screening …, 2012)
Out of some 2,400 compounds screened, about 1,400 (58%) were called active. The set was probably picked from earlier hits. The list shows a part of the results. A number with no mark means an inactive call.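 Rule for the calls: active = inhibition of 30% or more at any tested dose; inconclusive = primary hits over the limit that were never retested; inactive = the rest.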

Experiment: coupled detection enzyme interference, dose response, artefact control for MgcRacGAP inhibitor project, biochemical, coupled enzyme counter-screen (AID 624351);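 note: signal is the ADP detection kit reading of free GDP without any GAP enzyme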;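 for inhibition: 0% = median positive control wells and 100% = median negative control wells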
Settings: ADP Hunter coupled enzyme counter-screen, fluorescence, no MgcRacGAP; series mostly up to 80 µM; inhibition: at the top concentration

Which “inhibition” value does the source give for C=CCNCC(O)COc1ccc(C(C)=O)cc1OC (centres undefined) here?
Its value is 13.1%.

Which “inhibition” value does the source give for c1ccc(CNC23CC4CC(CC(C4)C2)C3)nc1 here?
Its value is 17.5%.

With COc1ccc(Br)cc1CNc1ccc(O)cc1 as the molecule, how does the IC50 read?
Its IC50 is 54 µM (active).

Which IC50 does the source give for COc1cc(/C=C/C(=O)OCC(=O)Nc2ccc3c(c2)OCCO3)ccc1O here?
The IC50 was 29.2 µM (active).

For COc1cc(CN2CCN(c3ccccc3F)CC2)cc(OC)c1O, which “inhibition” value is on record?
The value was 18.1%.

Which IC50 does the source give for Nc1ccc2c(c1)Cc1cc(N)c(Br)cc1-2 here?
Its IC50 is 7.05 µM (active).

For NS(=O)(=O)c1ccc(Nc2nc(-c3ccc(O)cc3O)cs2)cc1, which IC50 is on record?
Its IC50 is 48.8 µM (active).

For O=C(O)c1cccc2cccc(-c3c4ccc(=O)c(O)c-4oc4c(O)c(O)ccc34)c12, which “inhibition” value is on record?
Its value is -17.4%.

For COc1cc(N=Nc2c(C)n(C)n(-c3ccccc3)c2=O)ccc1N, which IC50 is on record?
Its IC50 is 47.2 µM (active).

For CCN1CCN(CCCCOc2ccccc2F)CC1, which “inhibition” value is on record?
The value was 22.8%.

Which IC50 does the source give for COc1cc(/C=N/NC(=O)c2ccc3c(c2)OCO3)ccc1O here?
Its IC50 is 31.9 µM (active).

With COC(=O)c1cc(NCc2ccccc2F)ccc1N1CCOCC1 as the molecule, how does the “inhibition” value read?
The value was 24.7%.

With CN1CCN(/N=C/c2nc(-c3ccc(Cl)cc3)n3ccccc23)CC1 as the molecule, how does the IC50 read?
The IC50 was 41.9 µM (active).

Which IC50 does the source give for O=C(CSc1ccc2ccccc2c1)N1CCN(c2ccc(O)cc2)CC1 here?
The IC50 was 46.5 µM (active).

For COc1ccc(C(=O)/C=C(\C)Nc2ccc(NC(C)=O)cc2)cc1, which “inhibition” value is on record?
The value was 14.6%.

For CCOc1cc(/C=C2\SC(N)=NC2=O)ccc1O, which IC50 is on record?
The IC50 was 55.5 µM (active).

With COc1cc(/C=N/Nc2nn3cnnc3c3ccccc23)ccc1O as the molecule, how does the IC50 read?
Its IC50 is 58.4 µM (active).

For COc1ccc(NC2CCCN(C(=O)CCN3CCCC3=O)C2)cc1OC (centres undefined), which “inhibition” value is on record?
Its value is 28%.

For O=C(O)CCCN1C(=O)/C(=C\c2ccco2)SC1=S, which “inhibition” value is on record?
Its value is -23.9%.

Which IC50 does the source give for COc1ccccc1Nc1n[nH]c(=S)s1 here?
Its IC50 is 46.8 µM (active).

With Cc1ccccc1C(=O)Nc1ccc(N2CCCC2)cc1 as the molecule, how does the IC50 read?
The IC50 was 70.8 µM (active).

Which IC50 does the source give for CN=c1scc(-c2ccc(F)cc2)n1/N=C/c1ccc(O)c(O)c1 here?
The IC50 was 38.6 µM (active).

For CN(C)CCCNCC(=O)c1c(-c2ccccc2)n(C)c2ccccc12, which inhibition is on record?
The inhibition was -1.7% [at 10 µM].

For N#CC1=C(S)N(c2ccccc2)C(c2ccc(-c3cccc(Cl)c3)o2)NC1=O (centres undefined), which “inhibition” value is on record?
The value was 3.56%.

For CC(C)N(c1ccccc1)c1ccc(NC(=S)NCCN(C)C)cc1, which “inhibition” value is on record?
Its value is 9.78%.

For COc1cc(/C=C/C(=O)OCC(=O)N2CCCc3ccccc32)ccc1O, which IC50 is on record?
Its IC50 is 27.8 µM (active).

Which “inhibition” value does the source give for N#Cc1c(Nc2ccccc2)s[nH]c1=O here?
The value was 3.41%.

Which IC50 does the source give for Cc1nc(Cc2nnc(SCC(=O)N3CCN(c4ccc(O)cc4)CC3)o2)cs1 here?
The IC50 was 30.6 µM (active).

With CC(=O)N1CCN(c2ccc(Nc3ncnc4c3oc3ccccc34)cc2)CC1 as the molecule, how does the IC50 read?
The IC50 was 42.5 µM (active).

With COc1ccc(/C=N/Nc2ccccn2)cc1O as the molecule, how does the IC50 read?
Its IC50 is 81.8 µM (active).

For CC(C(=O)NC1CCCCC1)N1CCN(C)CC1 (centres undefined), which “inhibition” value is on record?
The value was 24.7%.

With COc1cc(/C=N/NC(=O)CCC(=O)Nc2ccc(F)cc2)ccc1O as the molecule, how does the IC50 read?
The IC50 was 36.4 µM (active).

For C=CCc1cccc(Cl)c1OCCCNC1CCCC1, which “inhibition” value is on record?
The value was 8.95%.

With CN1CCN(CCCNCc2cn(CCC#N)c3ccccc23)CC1 as the molecule, how does the “inhibition” value read?
The value was -1.13%.

Which “inhibition” value does the source give for C[N+](C)(C)CCC(=O)N1C/C(=C/c2ccccc2)C(=O)/C(=C\c2ccccc2)C1 here?
The value was -3.71%.

With O=C(Nc1ccccn1)c1ccc2ccccc2c1O as the molecule, how does the IC50 read?
Its IC50 is 78.1 µM (active).

With C=CCN(CC=C)C(=O)C1CCN(Cc2ccc(OCc3ccccc3)cc2)CC1 as the molecule, how does the “inhibition” value read?
Its value is 13.8%.

Which “inhibition” value does the source give for CC(C)(C)N(NS(=O)(=O)c1ccc(F)cc1)c1ccccc1 here?
Its value is 9.28%.

Which “inhibition” value does the source give for COc1ccc(-n2cnc(=S)[nH]c2=S)cc1 here?
Its value is 1.48%.

With O=C1NC(=NCc2ccccc2)S/C1=C/c1ccc(O)cc1 as the molecule, how does the IC50 read?
Its IC50 is 20.1 µM (active).

Which “inhibition” value does the source give for O=C(O)C1Nc2c(O)cc(Cl)c([N+](=O)[O-])c2C2C=CCC12 (centres undefined) here?
Its value is -30.6%.

With COc1cc(/C=C/C(=O)OCC(=O)NCCC2=CCCCC2)ccc1O as the molecule, how does the IC50 read?
Its IC50 is 51.8 µM (active).

Which IC50 does the source give for CC(C(=O)NC(=O)NC1CCCCC1)N1CCN(c2ccc(O)cc2)CC1 (centres undefined) here?
The IC50 was 69.7 µM (active).

With COc1cc2c(cc1NCc1ccc3c(c1)OCO3)oc1ccccc12 as the molecule, how does the “inhibition” value read?
Its value is 13.4%.

With Cn1c(=O)c2[nH]c(=S)n(Cc3ccccc3)c2n(C)c1=O as the molecule, how does the IC50 read?
Its IC50 is 18.4 µM (active).

For CC(C)(C)CC(C)(C)NCC(=O)Nc1c2c(nc3ccccc13)CCC2, which “inhibition” value is on record?
Its value is 24.6%.

With Cn1nccc1C(=O)Nc1ccc(OC(=O)c2ccnn2C)cc1 as the molecule, how does the “inhibition” value read?
The value was 11.3%.

For O=C(O)c1ccc2c(c1)[C@@H]1C=CC[C@@H]1[C@H](c1ccccn1)N2, which “inhibition” value is on record?
Its value is 0.72%.

For COc1ccc(NC2CCCN(C(=O)CCN3Cc4ccccc4C3=O)C2)cc1 (centres undefined), which IC50 is on record?
Its IC50 is 63 µM (active).

For CC(C(=O)NCC(=O)Nc1ccc(F)c(F)c1F)N1CCN(c2ccc(O)cc2)CC1 (centres undefined), which IC50 is on record?
The IC50 was 54.3 µM (active).

Which “inhibition” value does the source give for COc1cc(OC)c(C2Nc3cccc4cccc(c34)N2)c(OC)c1 here?
The value was -13.7% [at 5 µM].

For CCC(C)N1CCN(C(=O)c2cccs2)CC1 (centres undefined), which “inhibition” value is on record?
The value was 11.1%.

Which IC50 does the source give for OCC1CCCN(C(=S)Nc2ccc(Nc3ccccc3)cc2)C1 (centres undefined) here?
Its IC50 is 41.7 µM (active).

For Cc1cc(-c2ccccc2)nc(N/N=C/c2ccc(N(C)C)cc2)n1, which IC50 is on record?
The IC50 was 80 µM (active).
